Measured values published in ChEMBL document CHEMBL1157539, “Thousands of chemical starting points for antimalarial lead identification” (Nature, 2010).

system: Plasmodium falciparum; assay: GSK_TCMDC: Inhibition of Plasmodium falciparum 3D7 in whole red blood cells, using parasite LDH activity as an index of growth. Test compounds present at 2uM; type: functional

**Q.** How did the Inhibition turn out when `Cl.O=S(=O)(c1ccc(OCc2ccc(Cl)cc2)cc1)c1cc2c(cc1OCc1ccccc1)CCN(CC1CC1)CC2` was run?
**A.** Its Inhibition is 82%.

**Q.** For `COc1ccccc1C1CCN(C2CCC(NC(=O)/C=C/c3ccc(C(F)(F)F)cc3)CC2)CC1` (configuration not stated), which Inhibition is on record?
**A.** Its Inhibition is 88%.

**Q.** Which Inhibition does the source give for `Cc1cccc2nc(-c3ccc(-c4ccc(NC(=O)Nc5ccsc5)cc4)s3)[nH]c12` here?
**A.** Its Inhibition is 100%.

**Q.** With `Cl.N#Cc1ccc2c(c1)CCN(CCC1CCC(NC(=O)/C=C/c3c[nH]c4c(Br)cccc34)CC1)CC2` (configuration not stated) as the molecule, how does the Inhibition read?
**A.** Its Inhibition is 100%.

**Q.** How did the Inhibition turn out when `O=C(Nc1ccc(N2CCN(c3ncccc3C(F)(F)F)CC2)nc1)c1cccs1` was run?
**A.** The Inhibition was 83%.

**Q.** Which Inhibition does the source give for `O=C(Nc1cccc(CN2CCCN(Cc3cccc(O)c3)CC2)c1)c1ccc2ccccc2c1.O=C(O)C(F)(F)F` here?
**A.** The Inhibition was 97%.

**Q.** `CCOC(=O)CCc1cc(F)c(F)c(OC[C@H](O)CNC(C)(C)C(O)c2ccc3ccccc3c2)c1.Cl` (some centres not stated) was tested. Which Inhibition did it give?
**A.** Its Inhibition is 99%.

**Q.** With `CCc1cc(NC2CCN(C)CC2)nc(Nc2ccc(C)cc2)n1` as the molecule, how does the Inhibition read?
**A.** The Inhibition was 95%.

**Q.** How did the Inhibition turn out when `O=C(C1CC1)N1c2ccccc2CCc2ccccc21` was run?
**A.** The Inhibition was 98%.

**Q.** Which Inhibition does the source give for `CCOc1ccc(-c2nc(NC(=O)COc3ccc(OC)cc3)sc2C)cc1` here?
**A.** The Inhibition was 99%.

**Q.** `CCOC(=O)c1ccc(NCc2ccccn2)cc1` was tested. Which Inhibition did it give?
**A.** Its Inhibition is 99%.

**Q.** Which Inhibition does the source give for `COc1ccc(C2NCCc3c2[nH]c2ccccc32)cc1CN1CCN(c2ccc(F)cc2)CC1.Cl` (configuration not stated) here?
**A.** The Inhibition was 97%.

**Q.** Which Inhibition does the source give for `COc1cc(F)c2ncc(Cl)c(CCN3CCC(NCc4ccc5c(c4)NC(=O)CO5)CC3)c2c1.Cl` here?
**A.** The Inhibition was 95%.

**Q.** How did the Inhibition turn out when `COc1ccc(C(=O)Nc2nonc2-c2ccc(OC)c(OC)c2)cc1Cl` was run?
**A.** The Inhibition was 97%.

**Q.** How did the Inhibition turn out when `COc1cccc(Nc2nc(NCCO)c3ccccc3n2)c1.Cl` was run?
**A.** The Inhibition was 99%.

system: Plasmodium falciparum; assay: GSK_TCMDC: Inhibition of Plasmodium falciparum Dd2 in whole red blood cells, using parasite LDH activity as an index of growth. Test compounds present at 2uM; type: functional

**Q.** For `Cc1cccc2nc(-c3cccc(-c4ccc(NC(=O)C(C)CN(C)C)cc4)c3)[nH]c12` (configuration not stated), which Inhibition is on record?
**A.** Its Inhibition is 100%.

**Q.** Which Inhibition does the source give for `CC(C)(C)c1ccc(/C=C/C(=O)NCCCCCN2CCC(c3c[nH]c4ccccc34)CC2)cc1` here?
**A.** The Inhibition was 12%.

**Q.** How did the Inhibition turn out when `Cc1ccc(S(=O)(=O)N(CCCN2CCN(C)CC2)Cc2csc(-c3ccc(CNCc4ccccc4)cc3)n2)cc1.O=C(O)C(F)(F)F` was run?
**A.** The Inhibition was 90%.

**Q.** How did the Inhibition turn out when `COc1ccc(Nc2ccnc3cc4ccccc4cc23)cc1.Cl` was run?
**A.** The Inhibition was 73%.

**Q.** `COc1cc2nc(N3CCC(C(N)=O)CC3)nc(NCc3ccccc3)c2cc1OC` was tested. Which Inhibition did it give?
**A.** Its Inhibition is 23%.

**Q.** For `Cc1nc2nc(N)nc(N)c2c(C)c1Cc1ccc(Cl)cc1.Cl`, which Inhibition is on record?
**A.** Its Inhibition is 22%.

**Q.** How did the Inhibition turn out when `CSc1nccc(-c2ccc3ccnc(N)c3c2)n1` was run?
**A.** Its Inhibition is 98%.

**Q.** For `Oc1ccc(CCNc2nc(N/N=C/c3ccc(Cl)cc3)nc(N3CCNCC3)n2)cc1`, which Inhibition is on record?
**A.** The Inhibition was 68%.

**Q.** How did the Inhibition turn out when `c1ccn2c(-c3ncnc(NCc4ccc5c(c4)CCO5)n3)cnc2c1` was run?
**A.** Its Inhibition is 47%.

**Q.** `CCCCNC(=O)[C@H](CC1CCCCC1)NC(=O)c1ccc(O)c(-c2ccc(Cl)c(Cl)c2)c1` was tested. Which Inhibition did it give?
**A.** The Inhibition was 99%.

**Q.** Which Inhibition does the source give for `COc1ccc2ncc(F)c([C@H](O)CN3CCC(NCc4ccc5c(c4)NC(=O)CS5)CC3)c2c1.Cl` here?
**A.** Its Inhibition is 98%.

**Q.** `CN(C)CC1CCCN1Cc1ccccc1-c1cnn(C)c(=O)c1Oc1ccccc1F.O=C(O)C(F)(F)F` (configuration not stated) was tested. Which Inhibition did it give?
**A.** Its Inhibition is 27%.

**Q.** For `Cc1cc(OCCCN2CCC(NS(=O)(=O)c3ccc(Cl)c(Cl)c3)C2)c2ccccc2n1` (configuration not stated), which Inhibition is on record?
**A.** Its Inhibition is 37%.

**Q.** For `COc1cccc(Nc2c(C(N)=O)cnc3ccc(-c4ccccc4)cc23)c1`, which Inhibition is on record?
**A.** The Inhibition was 99%.

**Q.** `CCNc1cc(C(=O)N[C@@H](Cc2ccccc2)[C@H](O)CNC(C)(C)CCCC(C)C)cc(N2CCCC2=O)c1.O=CO` was tested. Which Inhibition did it give?
**A.** Its Inhibition is 81%.

**Q.** For `O=C(Nc1ccc2c(c1)CCN(C1CCC1)CC2)c1cn(-c2ccccc2)nc1-c1ccccc1.O=C(O)C(F)(F)F`, which Inhibition is on record?
**A.** Its Inhibition is 10%.

**Q.** With `COc1ccc(-c2ccc(CNC3Cc4ccccc4C3)cc2)cc1S(=O)(=O)NCCN1CCCC1.O=C(O)C(F)(F)F` as the molecule, how does the Inhibition read?
**A.** Its Inhibition is 99%.

**Q.** For `O=C(c1ccc(F)c(F)c1)N1CCOC(CCN2CCC(c3ccccc3)CC2)(c2ccc(Cl)c(Cl)c2)C1` (configuration not stated), which Inhibition is on record?
**A.** The Inhibition was 75%.

**Q.** For `COc1ccc2nccc([C@@H](O)CN3CCC(NC(=O)/C=C/c4cccc(-c5ccccc5)c4)CC3)c2c1`, which Inhibition is on record?
**A.** Its Inhibition is 83%.

**Q.** For `CC(C)C[C@H](NC(=O)c1ccc(OCCN2CCOCC2)cc1)C(=O)N[C@H](/C=N/N(C)C(=O)c1ccccc1)CCc1ccccc1`, which Inhibition is on record?
**A.** Its Inhibition is 72%.

**Q.** Which Inhibition does the source give for `Cc1[nH]c2ccc(NS(C)(=O)=O)cc2c1C1CCN(CCC2CCN(C(=O)/C=C/c3ccc(Cl)c(Cl)c3)CC2)CC1` here?
**A.** Its Inhibition is 94%.

**Q.** How did the Inhibition turn out when `CCC(C)C(COC(=O)c1cc(OC)c(OC)c(OC)c1)N(C)CCN(C)C(COC(=O)c1cc(OC)c(OC)c(OC)c1)C(C)CC.Cl` (configuration not stated) was run?
**A.** Its Inhibition is 45%.
